PubChem BioAssay (NCATS)
A number with no mark means an inactive call.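 Rule for the calls, unless noted: active = compounds whose dose series gives a full or clear partial fitted curve of increased nuclear translocation; inconclusive = weak partial curve or effect only at the top dose; inactive = no dose-dependent translocation response.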 Results filed as inconclusive are left out.

molecular target: Glucocorticoid receptor (Homo sapiens) (UniProt P04150); assay: GR-GFP Redistribution (AID 450); details: U2OS GR-GFP nuclear translocation, laser cytometry, 2 h; note: potency is the fitted concentration of half-maximal effect
Sequence (P04150 whole entry, looked up, the tested form may be a part): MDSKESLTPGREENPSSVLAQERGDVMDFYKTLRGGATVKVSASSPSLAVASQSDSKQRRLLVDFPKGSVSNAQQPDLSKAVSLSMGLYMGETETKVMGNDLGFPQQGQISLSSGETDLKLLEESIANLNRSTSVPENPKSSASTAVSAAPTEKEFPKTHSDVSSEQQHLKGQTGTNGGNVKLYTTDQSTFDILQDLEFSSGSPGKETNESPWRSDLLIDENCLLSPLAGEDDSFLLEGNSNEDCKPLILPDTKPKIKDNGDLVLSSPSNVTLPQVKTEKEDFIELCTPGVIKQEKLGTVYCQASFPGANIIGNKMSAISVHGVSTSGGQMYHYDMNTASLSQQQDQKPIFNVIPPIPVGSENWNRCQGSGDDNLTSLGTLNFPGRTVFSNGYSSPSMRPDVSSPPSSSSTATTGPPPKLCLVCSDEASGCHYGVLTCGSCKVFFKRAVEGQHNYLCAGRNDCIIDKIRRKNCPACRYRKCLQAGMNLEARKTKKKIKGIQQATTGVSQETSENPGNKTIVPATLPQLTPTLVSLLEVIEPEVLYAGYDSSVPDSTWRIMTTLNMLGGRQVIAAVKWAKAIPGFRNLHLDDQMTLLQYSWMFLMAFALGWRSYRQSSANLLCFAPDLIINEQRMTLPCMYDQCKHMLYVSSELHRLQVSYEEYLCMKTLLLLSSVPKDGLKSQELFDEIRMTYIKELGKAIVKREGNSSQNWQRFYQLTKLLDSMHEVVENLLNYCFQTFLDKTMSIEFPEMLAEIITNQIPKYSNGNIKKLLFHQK

Row | SMILES | Potency [µM]
1 | CC1(C)NCCN2C(=O)CSC21 (configuration not stated) | > 20.6
2 | Cc1ccc(-n2c(O)c(C=NCCN3CCOCC3)c(=O)[nH]c2=O)cc1 | > 20.6
3 | CC(=NCCO)c1c(O)n(C)c(=O)n(C)c1=O | > 20.6
4 | CCN(CC)CCCC(C)N=C(c1ccccc1)c1c(O)n(C)c(=O)n(C)c1=O (configuration not stated) | > 20.6
5 | O=c1c(C=NCCN2CCNCC2)c(O)n(C2CCCCC2)c(=O)n1C1CCCCC1 | > 20.6
6 | COC(=O)C(O)(c1c[nH]c2ccccc12)C(F)(F)F (configuration not stated) | > 20.6
7 | CCN1C[C@]2(C)CC[C@@H](O)[C@]34[C@@H]5CC6[C@@H](OC)C[C@@](O)([C@H]5[C@@H]6O)[C@@H](C[C@@H]23)[C@H]14 | > 46
8 | CCCc1nc2ccccc2c(=O)n1-c1ccccc1OC | > 20.6
9 | C=CCN1C[C@@H](C)N([C@H](c2ccc(C(=O)N(CC)CC)cc2)c2cccc(OC)c2)C[C@H]1C | > 46
10 | CC(=C1C(=O)c2ccccc2C1=O)N1CCN(CCN=Cc2c(O)n(C)c(=O)n(C)c2=O)CC1 | > 20.6
11 | CCCN1CCc2cccc3c2[C@@H]1Cc1ccc(O)c(O)c1-3 | > 46
12 | COC(=O)C(c1ccccc1)N1CCCCCC1 (configuration not stated) | > 20.6
13 | NC(N)=Nc1ccc2[nH]c3c(c2c1)C[C@]1(O)[C@@H]2Cc4ccc(O)c5c4[C@]1(CCN2CC1CC1)[C@H]3O5 | > 46
14 | C[C@H](N[C@@H](C)CCc1ccccc1)[C@H](O)c1ccc(O)cc1 | > 46
15 | CCCC[N+]1(C)[C@@H]2CC(OC(=O)[C@@H](CO)c3ccccc3)C[C@H]1[C@H]1O[C@H]12 (some centres not stated) | > 46
16 | CCCN(CC#CCO)CCC | > 20.6
17 | CCCCCCn1c(O)c(C=NCCCn2ccnc2)c(=O)[nH]c1=O | > 20.6
18 | O=c1[nH]c(=O)n(Cc2ccco2)c(O)c1C=NCc1ccc2c(c1)OCO2 | > 20.6
19 | CCOc1ccc(-n2c(O)c(C=NCCN3CCNCC3)c(=O)[nH]c2=O)cc1 | > 20.6
20 | O=c1[nH]c(=O)n(Cc2ccccc2)c(O)c1C=NCCN1CCOCC1 | > 20.6
21 | C=CCN1CCc2cccc3c2[C@@H]1Cc1ccc(O)c(O)c1-3 | > 46

molecular target: Glucocorticoid receptor (Homo sapiens) (UniProt P04150); assay: GR-EFC Redistribution (AID 451; calls by dose curve; note: potency is the fitted concentration of half-maximal effect); details: CHO-K1 GR-EFC translocation, beta-gal luminescence, 2 h
In short: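 CHO-K1 cells stably expressing nuclear-localized β-gal enzyme acceptor and GR fused C-terminally to the enzyme donor fragment; ligand-driven nuclear translocation restores β-gal by complementation. Compounds titrated up to 46 uM final, 2 h at 37 °C; luminescence read.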

Row | SMILES | Potency [µM]
22 | CCN1C[C@]2(C)CC[C@@H](O)[C@]34[C@@H]5CC6[C@@H](OC)C[C@@](O)([C@H]5[C@@H]6O)[C@@H](C[C@@H]23)[C@H]14 | > 46
23 | C=CCN1C[C@@H](C)N([C@H](c2ccc(C(=O)N(CC)CC)cc2)c2cccc(OC)c2)C[C@H]1C | > 46
24 | CCCN1CCc2cccc3c2[C@@H]1Cc1ccc(O)c(O)c1-3 | > 46
25 | NC(N)=Nc1ccc2[nH]c3c(c2c1)C[C@]1(O)[C@@H]2Cc4ccc(O)c5c4[C@]1(CCN2CC1CC1)[C@H]3O5 | > 46
26 | C[C@H](N[C@@H](C)CCc1ccccc1)[C@H](O)c1ccc(O)cc1 | > 46
27 | CCCC[N+]1(C)[C@@H]2CC(OC(=O)[C@@H](CO)c3ccccc3)C[C@H]1[C@H]1O[C@H]12 (some centres not stated) | > 46
28 | CC(C)(C)NC[C@H](O)c1ccccc1Cl | > 46

molecular target: Mitogen-activated protein kinase 10 (Mus musculus) (UniProt Q61831); assay: JNK3 AlphaScreen Assay (AID 530; active = well fitted curve in either direction with a large enough effect, not every such curve was filed as active;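 note: kinase came from lysate of stimulated human HepG2 cells; signal reports phosphorylation of biotinylated GST-cJun 1-79 at Ser73 with 10 µM ATP; % is set by controls: 0 for no effect and ±100 for the full control effect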); details: JNK3 lysate, c-Jun phosphorylation; series mostly up to 57.1 µM; activity change, negative = inhibition: at the top concentration
In short: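 JNK3 came from HepG2 lysates pre-activated with IL-1beta and TNF-alpha and phosphorylated biotinylated GST-cJun (1-79) at 10 uM ATP, pH 7.6, room temperature. Compounds were titrated. AlphaScreen signal used anti-phospho-cJun (Ser73) antibody.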

Row | SMILES | activity change, negative = inhibition [%]
29 | C[C@@]12CC[C@H]3[C@@H](CCC4=CC(=O)CC[C@]43C)[C@H]1CCC2=O | -3.38
30 | C=CCN1C[C@@H](C)N([C@H](c2ccc(C(=O)N(CC)CC)cc2)c2cccc(OC)c2)C[C@H]1C | 34.5
31 | NC(N)=Nc1ccc2[nH]c3c(c2c1)C[C@]1(O)[C@@H]2Cc4ccc(O)c5c4[C@]1(CCN2CC1CC1)[C@H]3O5 | -6.67
32 | C[C@H](N[C@@H](C)CCc1ccccc1)[C@H](O)c1ccc(O)cc1 | 14.8
33 | CCCC[N+]1(C)[C@@H]2CC(OC(=O)[C@@H](CO)c3ccccc3)C[C@H]1[C@H]1O[C@H]12 (some centres not stated) | 22.8

molecular target: 3',5'-cyclic-AMP phosphodiesterase 4B (Homo sapiens) (UniProt Q07343); assay: qHTS Assay for Inhibitors of PDE-IV (AID 607; active = well fitted activation curve with a large enough effect in the main read-out, with a control signal flat, not every such curve was filed as active; note: % of control where 0% means no effect); details: HEK293 ACTOne CNG channel cells, membrane potential fluorescence; series mostly up to 22.9 µM; activation (PDE inhibition): at the top concentration
Sequence (Q07343 whole entry, looked up): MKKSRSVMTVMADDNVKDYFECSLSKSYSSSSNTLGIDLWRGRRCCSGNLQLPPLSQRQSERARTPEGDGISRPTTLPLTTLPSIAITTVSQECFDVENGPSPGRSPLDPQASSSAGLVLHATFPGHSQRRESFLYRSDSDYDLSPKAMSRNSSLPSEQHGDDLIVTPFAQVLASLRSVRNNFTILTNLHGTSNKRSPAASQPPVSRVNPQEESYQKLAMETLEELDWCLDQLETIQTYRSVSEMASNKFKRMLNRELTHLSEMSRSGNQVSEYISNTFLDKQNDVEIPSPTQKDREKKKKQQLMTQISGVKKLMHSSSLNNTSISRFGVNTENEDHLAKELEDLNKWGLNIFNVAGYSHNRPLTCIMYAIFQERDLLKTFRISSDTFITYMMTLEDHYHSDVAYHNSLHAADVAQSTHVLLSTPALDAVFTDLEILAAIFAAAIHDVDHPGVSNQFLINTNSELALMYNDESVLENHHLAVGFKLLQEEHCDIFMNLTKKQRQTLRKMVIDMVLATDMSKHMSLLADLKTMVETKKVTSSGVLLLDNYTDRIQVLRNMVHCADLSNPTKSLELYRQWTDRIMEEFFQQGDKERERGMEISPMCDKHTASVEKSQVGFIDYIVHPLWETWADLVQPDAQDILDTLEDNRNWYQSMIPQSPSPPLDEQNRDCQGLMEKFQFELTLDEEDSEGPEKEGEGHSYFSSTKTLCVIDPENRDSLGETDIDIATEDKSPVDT
In short: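 HEK293 ACTOne cells with CNG channel (1000/well), endogenous PDE4; membrane potential dye, compounds up to 22.9 uM final. Fluorescence Ex 535/Em 590; RO 20-1724 (100 uM final) as reference.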

Row | SMILES | activation (PDE inhibition) [%]
34 | C[C@@]12CC[C@H]3[C@@H](CCC4=CC(=O)CC[C@]43C)[C@H]1CCC2=O | 1.12
35 | CCN1C[C@]2(C)CC[C@@H](O)[C@]34[C@@H]5CC6[C@@H](OC)C[C@@](O)([C@H]5[C@@H]6O)[C@@H](C[C@@H]23)[C@H]14 | 9.87
36 | C=CCN1C[C@@H](C)N([C@H](c2ccc(C(=O)N(CC)CC)cc2)c2cccc(OC)c2)C[C@H]1C | 17.3
37 | CCCN1CCc2cccc3c2[C@@H]1Cc1ccc(O)c(O)c1-3 | 11.8
38 | NC(N)=Nc1ccc2[nH]c3c(c2c1)C[C@]1(O)[C@@H]2Cc4ccc(O)c5c4[C@]1(CCN2CC1CC1)[C@H]3O5 | -10.1
39 | C[C@H](N[C@@H](C)CCc1ccccc1)[C@H](O)c1ccc(O)cc1 | 3.01
40 | CCCC[N+]1(C)[C@@H]2CC(OC(=O)[C@@H](CO)c3ccccc3)C[C@H]1[C@H]1O[C@H]12 (some centres not stated) | -7.43
41 | CC(C)(C)NC[C@H](O)c1ccccc1Cl | -19.1
42 | C=CCN1CCc2cccc3c2[C@@H]1Cc1ccc(O)c(O)c1-3 | -23.3
